Laboratory results reported in PubChem BioAssay.

Experiments:
[1] = tested on: Human papillomavirus type 1a protein E7 (residues 44-93); assay: HPV1a E7 fragment binders on microarrays, primary screen, biochemical, small-molecule microarray, residues 44-93, 635 nm fluorescence (AID 1108); details: small-molecule microarray binding, fluorescence 635 nm; higher = more signal;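 also: E7 fragment applied at 1 µg/mL in TBST for 1 h at 4 C; score combines spot fluorescence with its signal to noise ratio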
[2] = modulators of HCV replicon luciferase signal, primary screen, HCV replication inhibitor project, Huh7 cells, luciferase reporter (AID 1109); details: 48 h, higher = more signal;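 also: huh7 hepatoma cells harbouring a luciferase neomycin HCV replicon reporter; luciferase luminescence as measure of HCV replicon replication; test concentration not given here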
[3] = target: Left-right determination factor 2 (Homo sapiens) (UniProt O00292); assay: LEFTY2 binders on small-molecule microarrays, primary screen, biochemical, small-molecule microarray, 635 nm fluorescence scan (AID 1110); details: LEFTY2 binding, higher = more signal
Chain of Left-right determination factor 2 (Homo sapiens) (O00292 whole entry, looked up): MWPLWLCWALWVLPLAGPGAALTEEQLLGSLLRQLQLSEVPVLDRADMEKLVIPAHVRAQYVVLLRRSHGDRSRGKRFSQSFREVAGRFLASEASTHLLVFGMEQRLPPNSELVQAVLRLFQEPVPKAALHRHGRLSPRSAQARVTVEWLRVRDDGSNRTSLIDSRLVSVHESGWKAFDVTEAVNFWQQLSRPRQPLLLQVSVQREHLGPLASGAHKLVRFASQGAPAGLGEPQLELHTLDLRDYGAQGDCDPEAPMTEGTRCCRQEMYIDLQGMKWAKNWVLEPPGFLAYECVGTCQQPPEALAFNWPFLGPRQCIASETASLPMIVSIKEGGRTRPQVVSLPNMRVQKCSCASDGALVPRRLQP

[4] = target: Calmodulin-1 (Homo sapiens) (UniProt P0DP23); assay: CALM1 binders on microarrays, EGTA buffer, profiling panel, biochemical, small-molecule microarray, Cy5-labelled CALM1 (AID 1111); details: Cy5-CALM1 binding fluorescence, higher = more signal;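 also: labelled calmodulin applied in Tris saline Tween buffer holding calcium plus EGTA and DTT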
[5] = target: Calmodulin-1 (Homo sapiens) (UniProt P0DP23); assay: calcium-bound CALM1 binders on microarrays, profiling panel, artefact control for SMM control-protein annotation, biochemical, small-molecule microarray, Cy5-labelled CALM1, plus calcium (AID 1112); details: Cy5-CALM1 binding fluorescence, higher = more signal;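 also: score merges spot fluorescence with signal to noise from triplicate slides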
[6] = small-molecule microarray binders of probe aWnt5a, primary screen, biochemical, biotinylated probe, 635/667 nm fluorescence (AID 1113); details: higher = more signal;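 also: score merges 667 nm fluorescence intensity with signal-to-noise per printed feature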
[7] = small-molecule microarray binders of probe aShh, primary screen, biochemical, biotinylated probe, 635/667 nm fluorescence (AID 1114); details: higher = more signal;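 also: probe is biotin-labelled aShh protein from a stem cell growth factor screen; measures binding of labelled protein to compounds printed on the slide; score merges feature fluorescence at 667 nm with signal-to-noise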
[8] = small-molecule microarray binders of probe aNog, primary screen, biochemical, biotinylated probe, 635/667 nm fluorescence (AID 1115); details: higher = more signal;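 also: probe is biotinylated aNog protein used at 0.15 µg/mL for 1 h at 4 C; z-score combines 667 nm fluorescence of each spot with its signal to noise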
[9] = target: Torsin-1A-interacting protein 1 (Homo sapiens) (UniProt Q5JTV8); assay: LAP1 binders from COS7 cell lysate, primary screen, small-molecule microarray, 635/667 nm fluorescence (AID 1116); details: COS7-hLAP1 lysate binding, 635 nm fluorescence, higher = more signal
Chain of Torsin-1A-interacting protein 1 (Homo sapiens) (Q5JTV8 whole entry, looked up): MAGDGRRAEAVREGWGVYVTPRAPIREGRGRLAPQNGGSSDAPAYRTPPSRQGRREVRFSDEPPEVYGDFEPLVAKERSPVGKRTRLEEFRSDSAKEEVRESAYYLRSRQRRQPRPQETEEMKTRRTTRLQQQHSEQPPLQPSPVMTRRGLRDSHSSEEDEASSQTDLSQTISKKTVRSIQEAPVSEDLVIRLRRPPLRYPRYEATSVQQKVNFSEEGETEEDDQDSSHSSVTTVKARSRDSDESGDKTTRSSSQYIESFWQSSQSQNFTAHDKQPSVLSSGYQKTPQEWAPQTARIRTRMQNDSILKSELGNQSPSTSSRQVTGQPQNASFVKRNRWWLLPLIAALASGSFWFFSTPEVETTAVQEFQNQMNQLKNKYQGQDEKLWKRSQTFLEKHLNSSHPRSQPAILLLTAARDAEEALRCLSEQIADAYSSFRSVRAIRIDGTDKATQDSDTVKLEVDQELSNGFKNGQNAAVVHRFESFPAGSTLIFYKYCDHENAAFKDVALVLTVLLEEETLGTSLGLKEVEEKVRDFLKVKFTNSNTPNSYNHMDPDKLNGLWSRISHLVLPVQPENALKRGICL

[10] = target: Alpha-bungarotoxin (Bungarus multicinctus) (UniProt P60615); assay: alpha-bungarotoxin binders on microarray, profiling panel, artefact control for SMM control protein annotation, biochemical, small-molecule microarray, Alexa647 label, 635/667 nm fluorescence (AID 1117); details: alpha-BTX-A647 binding fluorescence, higher = more signal
Chain of Alpha-bungarotoxin (Bungarus multicinctus) (P60615 whole entry, looked up): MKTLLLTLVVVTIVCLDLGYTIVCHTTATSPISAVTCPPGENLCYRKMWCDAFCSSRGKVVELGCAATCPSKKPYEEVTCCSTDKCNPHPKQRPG

Structure (SMILES)	composite z-score [1]	z-score [2]	composite z-score [3]	composite z-score [4]	composite z-score [5]	composite z-score [6]	composite z-score [7]	composite z-score [8]	composite z-score [9]	composite z-score [10]
COc1ccc(COC2OC[C@]3(C)[C@H]4C5=C(CN3C(=O)OC(C)(C)C)[C@H](C)C(CO)C(CO)C5CC[C@@H]24)cc1 (stereo not given in full)	1.27	-0.355	-0.877	1.44	0.86	0.0118	0.202	0.97	1.17	0.608
CC(C)[C@@H](CO)NC(=O)[C@H]1[C@@H](c2ccccc2)N(c2ccccc2)O[C@@H]1C	0.0503	0.0505	0.28	-0.31	-0.354	-0.148	-0.186	-0.181	0.382	0.0366
C=CC[C@@]1(C(N)=O)N=C(c2ccc(OCCCO)cc2)O[C@@H]1c1ccccc1CN=[N+]=[N-]	1.39	-1.56	-0.294	1.64	0.767	0.0597	0.166	0.661	1.91	0.834
C=CC[C@@]1(C(=O)N(C)C)N=C(c2ccc(OCCCO)cc2)O[C@@H]1c1ccccc1N=[N+]=[N-]	0.608	-1.08	0.232	2.66	1.03	0.0597	0.613	2.21	2.7	2.95
CC(C)C[C@H]1NC(=O)[C@@]23C(=O)N[C@@H](Cc4ccccc4)C2[C@H](C)[C@@]2(C)O[C@H]2C3/C=C/C/C=C\CNC(=O)[C@H](Cc2ccccc2)NC1=O (stereo not given in full)	1.06	-1.32	0.452	-0.434	-0.578	-0.0735	-0.0553	-0.194	-0.225	-0.0973
COc1ccc(C(=O)Nc2ccc(CN3C(=O)[C@@]4(O[C@@H](CCn5cc([C@H](O)c6ccccc6)nn5)[C@H]([Si](C)(C)c5ccc(OC)cc5)[C@H]4C)c4ccccc43)cc2)cc1	1.26	-4.67	-0.553	0.168	-0.0823	-0.0896	-0.0337	0.103	0.485	0.572
CC(C)(C)OC(=O)CC[C@]12N=C(c3ccc(OCCCO)cc3)O[C@H]1c1ccccc1N(CCS(=O)(=O)c1ccccc1)C2=O	1.39	-0.664	0.497	0.234	-0.353	0.0706	0.287	-0.344	0.751	1.41
COCCOC(=O)N1C(=O)[C@@]2(c3ccccc31)[C@H](c1ccc(O)cc1)N1[C@H](c3ccccc3)[C@H](c3ccccc3)OC(=O)[C@H]1[C@@H]2C(=O)NC[C@H](O)c1ccccc1	0.01	-0.296	0.25	1.34	0.682	-0.0643	0.289	0.35	0.261	0.14
COc1ccc([Si](C)(C)[C@@H]2[C@@H](CCO)O[C@]3(C(=O)N(Cc4ccc(N5C(=O)COc6ccccc65)cc4)c4ccccc43)[C@H]2C)cc1	-0.674	-4.99	0.88	1.51	0.879	0.199	-0.0146	-0.394	0.572	0.896
CCCC=C(CCC)[C@@H](NC(=O)Oc1ccc(F)cc1)c1ccc(C(=O)OC)cc1	1.32	-2.48	0.354	0.977	1.13	0.0307	0.336	0.83	0.303	0.799
COCCOC(=O)N1C(=O)[C@@]2(c3cc(C#CC4=CCCCC4)ccc31)[C@H](C(N)=O)[C@H]1C(=O)O[C@H](c3ccccc3)[C@H](c3ccccc3)N1[C@@H]2c1ccc(OCCO)cc1	-0.71	-2.5	0.331	-0.822	-0.919	-0.124	0.049	0.299	0.855	1.56
N#Cc1ccc(NN2C(C(O)c3c(F)cccc3Cl)C=CC3C(=O)N(c4ccccc4)C(=O)C32)cc1 (stereo not given)	1.47	-0.57	0.21	2.51	1.07	0.0724	-0.195	1.65	2.65	1.59
O=C1O[C@H](c2ccccc2)[C@H](c2ccccc2)N2[C@H]1[C@@H](C(=O)Nc1nc3ccccc3s1)[C@]1(C(=O)Nc3ccc(C#CC4(O)CCCCCC4)cc31)[C@H]2c1ccc(OCCO)cc1	0.877	-2.09	0.426	1.91	0.0521	-0.0381	-0.0446	0.287	1.55	1.77
CC1CC/C=C\[C@H]2OC34C=CCN(C(C)(C)C)C(=O)[C@H]3N(CCCCCCO)C(=O)[C@@H]4C2C(=O)O1 (stereo not given in full)	-0.0409	-0.549	-1.06	-0.0234	0.725	-0.154	-0.0553	0.0511	0.656	-1.06
COc1ccc([Si](C)(C)[C@H]2[C@H](CC(=O)N3CCC[C@H]3CO)O[C@@]3(C(=O)N(Cc4cccc(N5C(=O)c6cccc7cccc5c67)c4)c4ccccc43)[C@@H]2C)cc1	1.34	-3.12	0.758	0.681	-0.0975	0.0775	-0.196	1.02	0.582	1.56
C=CCOC(=O)[C@H]1[C@@H]2C(=O)O[C@@H](c3ccccc3)[C@@H](c3ccccc3)N2[C@@H](c2ccc(OCCOC(=O)[C@H]3C[C@H]4C(=O)N[C@@H](CC(C)C)C(=O)N4[C@H]3c3ccc(O)cc3)cc2)[C@]12C(=O)Nc1ccc(I)cc12	1.41	-0.86	0.644	0.321	-0.388	0.0597	0.0469	0.13	1.78	1.82
COCCCN1C(=O)[C@@]2(c3ccc([N+](=O)[O-])cc3)CC(=O)N(C3CCCCC3)[C@@H]2c2ccc(CO)cc21	0.215	-1.4	0.289	-0.463	-1.17	-0.096	-0.223	0.439	0.0951	0.467
Cc1ccc(S[C@]2(C(=O)NCC(F)(F)F)CC(=O)N(C(C)C)[C@@H]2c2ccc(CO)cc2I)cc1	-0.554	-1.76	-0.754	-0.0874	0.363	-0.101	-0.0192	0.986	-0.261	-0.472
C=C[C@H](COC(C)=O)N(C(=O)OC(C)(C)C)S(=O)(=O)c1ccc(Br)cc1	0.4	-0.757	0.467	-0.159	-0.907	0.205	0.113	-0.0185	0.395	0.397
O=C1NC(=O)C2C1C=CC(C(O)Cc1ccccc1)N2Nc1ccc(Cl)cc1Cl (stereo not given)	-1.97	0.458	-1.29	1.73	0.634	-0.0825	0.171	0.155	0.588	1.57
C=CCNC(=O)[C@H]1[C@@H]2C(=O)O[C@@H](c3ccccc3)[C@@H](c3ccccc3)N2[C@@H](c2ccc(OCCO)cc2)[C@]12C(=O)Nc1ccc(C#CC3=CCCCC3)cc12	1.4	-2.4	0.477	0.508	-0.36	0.0101	0.13	-0.143	1.26	1.11
C=C(COC)/C(=C/C[C@@H](OC(C)=O)c1ccc(CO)o1)c1cnc2ccccc2c1	1.31	-0.638	1.07	0.0708	-0.6	-0.0425	-0.0146	0.256	2.19	2.76
COc1ccc(CCNC(=O)[C@@]2(C)c3ccccc3C(=O)N(Cc3cc(F)cc(C(F)(F)F)c3)[C@H]2c2ccc(CO)cc2)cc1	0.0404	-0.928	-0.454	0.123	-0.183	-0.0944	-0.0849	0.549	-0.152	-0.838
COC(=O)[C@@]1(Cc2ccc(OC)cc2)[C@H]2c3cc(C(=O)N4CCCC4)n(Cc4ccc(OC)c(OC)c4)c3C[C@H]2CN1C(=O)c1ccccc1	1.39	-1.72	0.381	2.16	0.811	-0.158	-0.008	0.162	0.371	0.381
CC(C)(C)OC(=O)CC[C@]1(C(=O)O)N=C(c2ccc(OCCCO)cc2)O[C@H]1c1ccccc1N=[N+]=[N-]	0.148	2.27	0.101	1.84	0.465	0.38	0.699	2.34	1.41	1.42
CO[C@H]1O[C@H](CO)[C@@H](OC(=O)Nc2ccc(Br)cc2)[C@H](OC(=O)c2cc3ccccc3[nH]2)[C@H]1OC(=O)c1cc2ccccc2[nH]1	0.823	-3.51	-0.132	1.87	0.14	0.0775	-0.262	0.121	0.926	0.353
C[C@]1(C(=O)NC2CC2)c2ccccc2C(=O)N(Cc2cc(C(F)(F)F)cc(C(F)(F)F)c2)[C@H]1c1ccc(CO)cc1	1.29	-0.106	0.122	0.224	0.114	-0.0478	-0.276	0.467	0.207	1.48
